Experimental data as given in PubChem BioAssay (NCI).
About 83,000 compounds went through this panel and 20% of them were active in at least one assay; those are over-represented in the sample as a whole.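 Note: values are percent growth. 100 is the growth of untreated cells, values between 100 and 0 indicate rising inhibition; between -100 and 0 indicates cell death.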 The source made the active and inactive calls.

The compounds below were run on HT29 colon (assay: NCI-60 one-dose screen, 48 h (100 = growth as untreated, 0 = no growth, -100 = all killed)). Conditions: 10 µM unless noted.
Method: Growth inhibition of the HT29 human tumor cell line is measured as a screen for anti-cancer activity. Cells are grown in 96 well plates and exposed to the test compound for 48 hours. Compounds are tested at a single concentration, which is 10^-5 M for most compounds. The reported endpoint is percent growth (GI% or GIPRCNT), where numbers from 0 - 100% represent growth inhibition, and numbers from -100% - 0 represent cell death. For example, a value of 40 represents 60% growth inhibition. A value of 0 means no net growth occurred over the course of the experiment. A value of -40 indicates 40% of cells at the beginning of the experiment died by the end of the experiment. A value of -100 means all cells are dead at the end of the experiment.
NCI-60 Human Tumor Cell Lines Screen was performed using the standard one-dose NCI protocol, which is described in more detail at https://dtp.cancer.gov/discovery_development/nci-60/default.htm.
Compounds with GIPRCNT values below 10 were considered active. Activity score was based on GIPRCNT using the following formula: […]
Score is 0 for GIPRCNT values of 100 or above, 50 for GIPRCNT values of 0, and 100 for GIPRCNT values of -100.
`O=C(/C=C/c1ccccc1)n1c(-c2ccc(Cl)cc2)nc2ccccc21` was tested, and the growth was -40.6% (active).
For `COc1cc(Cn2c(-c3nonc3N)nc3ccccc32)ccc1C`, the growth was 0.109% (active).
For `NS(=O)(=O)c1ccc(NCC(=O)Nc2ccc(-c3nc4ccccc4s3)cc2)cc1`, the growth was 74.5% (inactive).
`Clc1ccc2c(c1)NC1(CCSc3ccccc31)n1nccc1-2` (stereo not given) was tested, and the growth was 90.9% (inactive).
For `COc1ccc(C(=O)c2cc(OC)c(OC)c(OC)c2)cc1/C=C/C(=O)c1ccc(OC)c(OC)c1`, the growth was 9.61% (active).
In the case of `C=C1C(=O)O[C@H]2[C@H]1CC/C(COC(=O)NCCc1ccc(Br)cc1)=C\CC[C@@]1(C)O[C@@H]21`, the growth is reported as -46.7% (active).
With `CC(Br)C(Br)c1cc2c(cc1Br)OCO2` (stereo not given) the growth was 96% (inactive).
With `Cn1c(C(N)=O)cc2c1-c1nc(NC3CCCCC3)ncc1CCC2` the growth was 91.4% (inactive).
`O=C(/C=C/CN1CCOCC1)Nc1cc2c(Nc3ccc(F)c(Cl)c3F)ncnc2cc1OCCOC(F)F` was tested, and the growth was 43.3% (inactive).
With `COc1ccc(/C=C/c2nc(N3CCOCC3)c3cc(F)c(F)cc3n2)cc1OC` the growth was 42.4% (inactive).
For `COc1ccc(-n2c(C)cc(-c3ccccc3)c2C)cc1`, the growth was 12.4% (inactive).
`COc1ccc(/C=C2\Oc3cc(OCCN4CCCC4)ccc3C2=O)c(OC)c1` was tested, and the growth was 17.6% (inactive).
In the case of `CCCCCCC[C@@H](O)CC(=O)N[C@H](CCCCN)C(=O)N[C@H](Cc1c[nH]c2ccccc12)C(=O)NC(CCCCN)C(=O)N[C@H](CC(C)C)C(=O)N[C@H](Cc1ccccc1)C(=O)N[C@H](CCCCN)C(=O)N[C@H](CCCCN)C(=O)N[C@H](CC(C)C)C(=O)N1CCCC1C(=O)N[C@H](CCCCN)C(=O)N[C@H](Cc1ccccc1)C(=O)N[C@H](CC(C)C)C(=O)N[C@H](Cc1c[nH]cn1)C(=O)N[C@H](CC(C)C)C(=O)N[C@H](C)C(=O)N[C@H](CCCCN)C(=O)N[C@H](CCCCN)C(=O)N[C@H](Cc1ccccc1)C(=O)O` (stereo not given in full), the growth is reported as -52.7% (active).
For `O=C(O)C(Cc1ccccc1)N1C(=O)/C(=C/C(Cl)=C/c2ccc([N+](=O)[O-])cc2)SC1=S` (stereo not given), the growth was 30.8% (inactive).
In the case of `CN1CCN(CCCOc2ccc3nc(Nc4ccc(C(F)(F)F)c(Cl)c4)ccc3c2)CC1`, the growth is reported as -67.2% (active).
For `CCOc1ccc(/C=C/C=N/NC(N)=S)cc1`, the growth was 62.1% (inactive).
For `CC(C(=O)n1cc(-c2ccccc2)c(-c2ccccc2)c1)c1ccccc1` (stereo not given), the growth was 107% (inactive).
With `CCN1C(=S)N(CC)C2Nn3c(s/c(=C4\C(=O)N(C)c5ccccc54)c3=O)=NC21` (stereo not given) the growth was 14.9% (inactive).
`CNC(C)=O` was tested, and the growth was 94.8% (inactive).
With `CC1=NN2C(=NC3=C(CCC/C3=C\c3ccc(Cl)cc3)C2c2ccc(Cl)cc2)S1` (stereo not given) the growth was 48.1% (inactive).
For `OC1CC2c3ccccc3C1c1ccccc12` (stereo not given), the growth was 110% (inactive).
`CCCS(=O)(=O)c1nc(NC2CC2)cc(-c2ccc3c(ccn3C3CC(C)(C)NC(C)(C)C3)c2)n1` was tested, and the growth was -48% (active).
In the case of `O=C(CC(O)c1ccncc1)c1ccccc1` (stereo not given), the growth is reported as 32.7% (inactive).
`COc1cc(CNC(=O)CCSc2nc3ccccc3c(=O)n2Cc2cc(OC)c(OC)c(OC)c2)cc(OC)c1OC` was tested, and the growth was 12.9% (inactive).
`O=c1[nH]c2ccccc2cc1-c1nnc(Cc2ccccc2)o1` was tested, and the growth was 57.9% (inactive).
With `Cc1ccc(S(=O)(=O)OC2COCOC2C(OS(=O)(=O)c2ccc(C)cc2)C2OCOCC2OS(=O)(=O)c2ccc(C)cc2)cc1` (stereo not given) the growth was 98.7% (inactive).
`O=P([O-])(O)OP(=O)([O-])O.[NH-][C@H]1CCCC[C@@H]1[NH-].[OH-].[OH-].[Pt+4]` was tested, and the growth was 110% (inactive).
In the case of `Cc1oc2nc[nH]c(=O)c2c1C(=O)/C=C/c1ccc(Cl)cc1`, the growth is reported as 12.9% (inactive).
With `Cc1cc(C)c2c(=O)[nH]c(SCC(=O)Nc3cccc(S(=O)(=O)N(C)C)c3)nc2n1` the growth was 104% (inactive).
With `O=C(O)c1cccc([N+](=O)[O-])c1/C=C/c1ccccc1` the growth was 100% (inactive).
With `O=C1CCC/C=C\C[C@H]2C=CC(=O)/C2=C/C[C@H](C/C=C\CC(F)(F)F)O1` the growth was -28.9% (active).
In the case of `C=CCOc1cccc(/C=C/C(=O)c2sc(Nc3cccnc3)nc2C)c1`, the growth is reported as 16.8% (inactive).
With `CC(C)(C)c1ccc(S(=O)(=O)Oc2ccc3c4c(c(=O)oc3c2)CCCCC4)cc1` the growth was 15.8% (inactive).
In the case of `CCCCOc1nc2c(C)cccc2cc1C1CNC(=O)c2ccccc2N1` (stereo not given), the growth is reported as 61.4% (inactive).
For `O=C(Nc1cc(C(F)(F)F)cc(C(F)(F)F)c1)Nc1ccc(OCc2nnc(-c3ccc(Cl)cc3)o2)c(F)c1`, the growth was 10.8% (inactive).
For `O=C(CNC(=O)c1cccc2ccccc12)Nc1ccccc1Oc1ccccc1`, the growth was 1.97% (active).
With `COc1cc(Br)c(OC)cc1Br` the growth was 96.4% (inactive).
`Clc1ccc(-c2nc(-c3ccco3)cn3ccnc23)cc1` was tested, and the growth was 40.3% (inactive).
In the case of `COc1cccc(/C=C/C(=O)c2sc(Nc3ccc(O)cc3)nc2C)c1`, the growth is reported as 82% (inactive).
With `COc1cc(C(=O)N2CCN(C(=O)c3ccco3)CC2)c(N)cc1OCc1ccccc1` the growth was 107% (inactive).
